# High-throughput results (PubChem)
# TsaE inh – inhibitors of E. coli YjeE (TsaE). purified YjeE enzyme, qHTS inhibition assay. Potency, µM. 0.05% of 71,000 active
#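 Fluorescence polarization of a BODIPY Texas Red–ADP probe (2 uM) bound to purified YjeE (10 uM) was read after 15 min room-temperature incubation with compounds. Loss of polarization marks inhibitors; ADP serves as titrated control.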
# BRCT inh green – blocks human BRCA1 BRCT binding to phosphopeptide, green readout; Potency, µM (doses to about 76.9 µM), usual class: inhibitors; BRCA1 BRCT-phosphopeptide binding, green fluorescence polarization; 0.05% of 75,000 active; P38398
# Target sequence (P38398 whole entry, looked up): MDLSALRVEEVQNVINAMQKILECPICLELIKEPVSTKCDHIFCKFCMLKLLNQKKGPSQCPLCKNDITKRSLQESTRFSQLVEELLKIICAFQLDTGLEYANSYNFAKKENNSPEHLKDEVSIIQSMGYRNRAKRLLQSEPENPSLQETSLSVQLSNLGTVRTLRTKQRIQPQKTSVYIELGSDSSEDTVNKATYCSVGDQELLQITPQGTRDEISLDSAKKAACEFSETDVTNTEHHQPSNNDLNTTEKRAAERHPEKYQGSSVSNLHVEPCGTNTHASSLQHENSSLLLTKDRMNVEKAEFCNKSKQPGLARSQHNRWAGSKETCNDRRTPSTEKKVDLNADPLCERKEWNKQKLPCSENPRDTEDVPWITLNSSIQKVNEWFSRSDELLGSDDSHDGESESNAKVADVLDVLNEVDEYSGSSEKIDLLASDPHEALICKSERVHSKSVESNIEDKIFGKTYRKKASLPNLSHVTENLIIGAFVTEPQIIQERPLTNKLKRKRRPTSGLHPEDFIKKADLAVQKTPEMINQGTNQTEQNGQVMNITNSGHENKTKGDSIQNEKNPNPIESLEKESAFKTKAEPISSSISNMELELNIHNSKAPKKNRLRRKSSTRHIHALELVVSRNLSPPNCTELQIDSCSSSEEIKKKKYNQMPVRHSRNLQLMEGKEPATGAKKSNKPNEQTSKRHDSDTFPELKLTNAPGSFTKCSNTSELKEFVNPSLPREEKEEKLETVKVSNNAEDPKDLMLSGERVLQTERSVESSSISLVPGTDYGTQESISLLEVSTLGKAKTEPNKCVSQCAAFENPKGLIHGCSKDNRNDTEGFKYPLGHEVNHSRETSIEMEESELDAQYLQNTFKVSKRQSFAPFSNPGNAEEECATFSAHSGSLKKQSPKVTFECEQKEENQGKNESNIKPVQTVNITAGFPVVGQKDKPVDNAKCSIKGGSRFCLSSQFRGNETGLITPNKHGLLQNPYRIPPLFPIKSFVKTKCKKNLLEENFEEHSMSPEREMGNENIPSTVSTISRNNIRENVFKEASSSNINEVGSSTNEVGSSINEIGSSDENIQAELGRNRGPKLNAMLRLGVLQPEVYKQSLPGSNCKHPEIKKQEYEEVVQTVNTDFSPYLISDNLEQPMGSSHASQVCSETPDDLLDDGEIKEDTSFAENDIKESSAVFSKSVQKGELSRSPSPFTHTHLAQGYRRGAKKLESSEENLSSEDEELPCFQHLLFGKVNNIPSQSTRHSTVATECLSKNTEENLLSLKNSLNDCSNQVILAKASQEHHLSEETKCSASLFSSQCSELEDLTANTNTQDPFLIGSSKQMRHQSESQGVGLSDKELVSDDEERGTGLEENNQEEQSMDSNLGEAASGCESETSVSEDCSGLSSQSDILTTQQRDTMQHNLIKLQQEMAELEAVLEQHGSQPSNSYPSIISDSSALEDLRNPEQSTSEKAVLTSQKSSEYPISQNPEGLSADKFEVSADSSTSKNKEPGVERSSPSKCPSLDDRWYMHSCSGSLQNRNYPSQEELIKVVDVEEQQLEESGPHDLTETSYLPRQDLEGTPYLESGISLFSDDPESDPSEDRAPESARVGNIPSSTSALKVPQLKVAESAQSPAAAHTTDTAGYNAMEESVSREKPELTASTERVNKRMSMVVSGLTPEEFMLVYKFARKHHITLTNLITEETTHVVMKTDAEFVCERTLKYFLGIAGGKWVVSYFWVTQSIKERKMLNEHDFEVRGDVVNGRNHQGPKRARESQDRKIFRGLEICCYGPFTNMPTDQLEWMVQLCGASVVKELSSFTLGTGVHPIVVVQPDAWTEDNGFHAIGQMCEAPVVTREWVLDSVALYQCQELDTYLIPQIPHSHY
#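 Compounds were incubated for 12 min at room temperature with a complex of 100 nM fluorescein-tagged pBACH1 decapeptide and 250 nM His-tagged BRCT protein. Buffer was phosphate pH 7.3 with EDTA, DTT and Tween 20. Disruption of binding lowers the polarization signal.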
# ERK AVP block – vasopressin-driven ERK pathway inhibition; HEK293-V1b, vasopressin-stimulated pERK AlphaScreen; AID 995; 0.99% of 72,000 active; Potency, µM (top dose mostly 57.5 µM), most hits filed as inhibitors; also: nearly all actives have a fitted effect of over 55% in size
#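 Phosphorylated ERK1/2 detected via AlphaScreen bead proximity in lysates of V1b-expressing HEK293 cells given 25 nM vasopressin for 5 min after 30 min compound exposure (37 °C). AC50 from Hill equation; basal DMSO 0%, vasopressin 100%.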
# ALOX15 inhib – blocks human 15-lipoxygenase activity; Potency, µM (top dose mostly 57.1 µM), usual class: inhibitors; 1.4% of 74,000 active; AID 887; purified 15hLO-1, xylenol orange hydroperoxide absorbance; also: nearly all actives have a fitted effect of over 55% in size
#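 Quantitative HTS in 25 mM Hepes pH 7.5 containing 0.01% Triton X-100: human 15hLO-1 at 40 nM, arachidonic acid at 50 uM, 6 min turnover. Product quantified via ferrous oxidation/xylenol orange, 573:405 nm absorbance ratio.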
# BRCT inh red – disrupts BRCA1 BRCT binding to phosphoprotein, red fluorophore readout; P38398; AID 892; 0.03% of 75,000 active; Potency, µM (titrated, usually from 76.9 µM), most hits filed as inhibitors; BRCT-phosphopeptide binding, red fluorescence polarization
#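 Fluorescence polarization: 100 nM His-tagged BRCA1 BRCT with 100 nM TAMRA-labelled phospho-BACH1 decapeptide, phosphate buffer pH 7.3 with 150 mM NaCl, DTT, 0.01% Tween 20; 12 min RT. Binding inhibition seen as FP decrease.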
# Pol III holo inh – blocks replication by bacterial DNA polymerase III holoenzyme. Potency, µM (series often up to 57.1 µM). 0.25% of 71,000 active. reconstituted DNA polymerase III holoenzyme replication, biochemical. AID 603
#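 Reconstituted *E. coli* holoenzyme (0.35 nM Pol III, 1 nM beta, 154 nM SSB, 2 nM primase) was preincubated with compound for 15 min at RT. Synthesis on 1.4 nM ssM13Gori ran 35 min, then was stopped with PicoGreen/EDTA and read as dsDNA fluorescence.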
# Hits are given with their value; i = inactive; ? = inconclusive; nt = no result given; [ ] = another dose, or the depositor's remark. An excerpt weighted towards active compounds, which were near 2.4% of everything screened. Calls follow the shape of the dose curve; as a rule, active = well fitted curve in the direction sought with a large enough effect; inconclusive = small, poorly fitted or top-dose-only effect, or another doubt; inactive = no such curve, though single readings can be large; an effect the other way counts as inactive or inconclusive.
SMILES,TsaE inh,BRCT inh green,ERK AVP block,ALOX15 inhib,BRCT inh red,Pol III holo inh
O=C(Cc1cc(=O)[nH]c(=O)[nH]1)N1CCC(Cc2ccccc2)CC1,i,i,nt,i,i,i
CC(=O)C1=C(C)NC(SCSc2ccccc2)=C(C#N)C1c1cccnc1 (centres undefined),i,i,i,0.316µM,i,i
O=C(O)CCCNc1cc(N2CCC3(CC2)OCCO3)c2noc3c2c1C(=O)c1ccccc1-3,i,i,i,?,?,3.16µM
CCOc1ccc2nc(N3CCC(C(=O)N4CCN(c5ccccn5)CC4)CC3)sc2c1,i,i,20µM,i,i,i
O=C(O)[C@H]1[C@H](C(=O)O)[C@H](C(=O)O)C[C@@H]1C(=O)O,i,i[15.4 µM],i[11.5 µM],i[11.4 µM],i[15.4 µM],i[11.4 µM]
C[C@@H]1OC(OC2CC[C@@]3(C)C(CC[C@@]4(C)C3CC=C3C5CC(C)(C)CC[C@]5(C(=O)OC5OCC(O)[C@@H](O)[C@@H]5OC5O[C@@H](C)[C@H](O[C@H]6OC(CO)C(O)C(O)C6O)C(O)C5O)C(O)C[C@@]34C)C2(C)C)C(O)C(O)[C@H]1OC1OCC(O)C(O)[C@H]1O (some centres undefined),nt,i,13µM,i,i,nt
CC(=O)N1CCN(c2ccc(NCc3ccc(F)cc3)cc2)CC1,i,i,i,10µM,i,i
CCOC(=O)N1CCN(c2cc(NCCC(=O)O)c3c4c(onc24)-c2ccccc2C3=O)CC1,i,i,i,i,i,i
CC(C)=CCC/C(C)=C/COc1c2ccoc2cc2oc(=O)ccc12,i,nt,nt,nt,nt,i
CC(C)c1ccc(CNc2ccc(N3CCOCC3)cc2)cc1,i,i,?,7.9µM,i,i
COc1ccc(-c2nc(CSCC(=O)NCc3ccc4c(c3)OCO4)c(C)o2)cc1OC,i,i,32µM,i,i,i
O=C(c1ccccc1C(=O)N1CCN(c2ccc(F)cc2)CC1)N1CCN(c2ccc(F)cc2)CC1,i,i,40µM,i,i,i
c1cncc(-c2cc(NCc3cccs3)ncn2)c1,i,i,i,25.1µM,i,i
O=c1/c(=C\c2ccc3c(c2)OCO3)sc2n1CCCN=2,i,i,10µM,?,i,i
CC(C)NC(=O)N1CC[C@@]2(CCCN(S(C)(=O)=O)C2)C1,i,i,i,i,i,i
O=C(Nc1ccccc1-c1nc2ccccc2s1)c1ccco1,i,i,i,i,i,i
O=C(NCc1ccco1)c1ccc2nc3sc4c(c3c(=O)n2c1)CCCC4,i,i,i,32µM,i,i
O=C(OC1CCCCC1)c1ccc2c(c1)C1C=CCC1C(C(=O)O)N2 (centres undefined),i,?,i,25µM,?,20µM
CC(=O)c1cccc(NC(=O)Nc2cc3sccc3n2C)c1,i,i,?,15.8µM,i,i
COCCN(CCOC)S(=O)(=O)c1ccc(C(=O)Nc2nc(-c3ccncc3)cs2)cc1,i,i,25.1µM,i,i,i
Cn1c(-c2ccc(F)cc2)cnc1SCC(=O)Nc1ccccc1N1CCOCC1,i,i,31.6µM,i,i,i
Cc1cccc(-n2nnc(C(=O)N3CCc4ccccc4C3)c2N)c1,i,i,i,25.1µM,i,i
Oc1cc(O)c2c(c1)O[C@H](c1ccc(O)c(O)c1)[C@@H](O)[C@@H]2c1c(O)cc(O)c2c1O[C@@H](c1ccc(O)c(O)c1)[C@H](O)C2,i,i[15.4 µM],i[11.5 µM],?,i[15.4 µM],0.63µM
CCOc1ccc(OCC(=O)c2c(O)c3ccccc3oc2=O)cc1,i,i,i,15.8µM,i,i
FC(F)(F)c1cc(CN2CC3(CCNCC3)C2)cc(C(F)(F)F)c1,i,i,i,i,i,i
SMILES,TsaE inh,BRCT inh green,ERK AVP block,ALOX15 inhib,BRCT inh red,Pol III holo inh
NC(=O)c1cc2ccc(O)cc2oc1=Nc1ccccc1,i,i,7.9µM,i,i,i
O=C(Nc1nc(-c2ccco2)c(-c2ccco2)s1)C1CC(=O)N(c2ccc3c(c2)OCCO3)C1 (centres undefined),i,?,?,2.51µM,?,10µM
CCOc1ccc2nc(NCCCNS(=O)(=O)c3ccccc3)c(C#N)cc2c1,i,i,i,i,i,i
CCCCc1cc(=O)oc2cc(C)c(CN3CCCC3)c(O)c12,i,i,i,13µM,i,i
CC(C)(C)c1ccc(O)c(CN(Cc2cc(C(C)(C)C)ccc2O)C2CCCCC2)c1,i,i[15.4 µM],i[11.5 µM],i[11.4 µM],i[15.4 µM],i[11.4 µM]
CC(C)[C@H](N=Cc1ccccc1O)C(=O)O,i,i[15.4 µM],i[11.5 µM],i[11.4 µM],i[15.4 µM],i[11.4 µM]
N#Cc1c(NCCCO)nc(NCc2ccccc2)c2c1CCN(Cc1ccccc1)C2,i,i,i,5.01µM,i,i
CC(CC1C(C#N)=C(N)SC(N)=C1C#N)c1ccccc1 (centres undefined),i,i,i,16µM,i,i
CCn1c(=O)cc(SCC(=O)N2CCN(c3ccccc3OC)CC2)c2ccccc21,i,i,25.1µM,?,i,i
Cc1ccc(CNC(=O)c2cccc(OCc3c(C)noc3C)c2)cc1,i,i,i,i,i,i
Cc1nc(NCc2ccccc2)c2nc(-c3ccccc3)n(C3CCN(Cc4ccccc4)C3)c2n1 (centres undefined),i,i,?,i,i,i
CCN(CCO)CCCC(C)Nc1ccnc2cc(Cl)ccc12 (centres undefined),nt,i[3.08 µM],i,i,i,nt
CC(=O)O[C@]1(C)CC[C@]23CC1C(C)(C)C2CC[C@@H]3C (some centres undefined),nt,i,i,25µM,i,nt
CN(C)C=NC(=O)/C(C#N)=C1\CCc2ccccc2N1,i,i,i,7.9µM,i,i
COc1cc(CNCCO)ccc1OCC(=O)Nc1ccc(Br)cc1,i,i,i,i,i,i
Fc1cccc(Cl)c1/C=N\N=C1c2ccccc2-c2ccccc21,i,i[15.4 µM],i[11.5 µM],i[11.4 µM],i[15.4 µM],i[11.4 µM]
O=C(C1COc2ccccc2O1)N1CCCC1 (centres undefined),i,i,i,i,i,i
O=C1CC(c2ccc(O)cc2)Oc2cc(O)cc(O)c21 (centres undefined),nt,i,i,i,i,nt
COc1cccc(O)c1O,nt,i,i,0.794µM,i,nt
COc1ccc(-c2cc(-c3ccccc3O)[nH]n2)cc1OC,i,i,?,?,i,i
CC(=O)NCCNc1ncncc1-c1ccccc1C(F)(F)F,i,i,i,i,i,i
CCCN1CCN(CCCNC(=O)c2cc3c(=O)n(C)c4ccccc4c3n2C)CC1,i,i,i,i,i,i
CC(C)=CCCC(C)CCO (centres undefined),i,i,i,7.94µM,i,i
CC1=CC(C)(C)N2C(=O)C3(N=C(N)NC(Nc4ccccc4)=N3)c3cc(C)cc1c32 (centres undefined),i,i,?,25.1µM,i,i
O=S(=O)(c1ccccc1)N1CCC2(CCN(Cc3ccncc3)CC2)CC1,i,i,i,i,i,i
O=C(CN1CCN(c2ccc(F)cc2)CC1)c1ccc2c(c1)OCO2,nt,i,nt,i,i,nt
c1ccc(CCn2nnnc2C(c2cccnc2)N2CCN(c3ccccc3)CC2)cc1 (centres undefined),i,i,i,i,i,i
